{"source": "the antibiotic and cytotoxicity screens of Wong et al. (2023)", "note": "The whole screen tested about 39,000 compounds, of which about 1,500 (3.8%) were called active. Shown is part of a subset that was picked to be rich in actives.", "data": [{"system": "HSkMC (human skeletal muscle cells)", "assay": "cytotoxicity call (relative viability < 0.9)", "conditions": "10 µM", "values": [{"smiles": "COCC(=O)N(C)C[C@H]1Oc2cc(C#Cc3cccnc3)ccc2S(=O)(=O)N([C@H](C)CO)C[C@@H]1C", "cytotoxicity call": "inactive"}, {"smiles": "C[C@H]1CN([C@@H](C)CO)C(=O)c2cccc(NS(=O)(=O)c3cccs3)c2O[C@@H]1CN(C)S(=O)(=O)c1cn(C)cn1", "cytotoxicity call": "inactive"}, {"smiles": "COc1ccc2c(c1)C(=O)C(=O)N2", "cytotoxicity call": "inactive"}, {"smiles": "COc1ccc(S(=O)(=O)N(C)C[C@@H]2Oc3ccc(NS(=O)(=O)c4ccc(F)cc4)cc3C(=O)N([C@@H](C)CO)C[C@@H]2C)cc1", "cytotoxicity call": "inactive"}, {"smiles": "CC(C)NC(=O)Nc1cccc2c1O[C@@H](CN(C)C(=O)NC1CCCCC1)[C@@H](C)CN([C@@H](C)CO)C2=O", "cytotoxicity call": "inactive"}, {"smiles": "C[C@@H]1CN([C@H](C)CO)C(=O)c2cc(C#CCN(C)C)cnc2O[C@@H]1CN(C)Cc1ccc2c(c1)OCO2", "cytotoxicity call": "inactive"}, {"smiles": "COc1ccccc1-c1cccc(-c2nc(C(=O)NCc3ccncc3)cc3c2[C@H](CCO)N([S@@](=O)C(C)(C)C)C3)c1", "cytotoxicity call": "active"}, {"smiles": "CCOC(=O)[C@H]1C/C=C/C[C@H](C(=O)OCC)C(=O)O[C@H]2[C@@H](OC)O[C@H](CO)[C@@H](OC(=O)c3ccc(Br)cc3)[C@@H]2OC1=O", "cytotoxicity call": "inactive"}, {"smiles": "COc1ccc(S(=O)(=O)Nc2ccc3c(c2)C(=O)N([C@H](C)CO)C[C@H](C)[C@H](CN(C)Cc2ccc(Oc4ccccc4)cc2)O3)cc1", "cytotoxicity call": "inactive"}, {"smiles": "COc1ccccc1-c1cccc(-c2nc(C(=O)NCc3ccncc3)cc3c2[C@@H](CCO)N([S@](=O)C(C)(C)C)C3)c1", "cytotoxicity call": "inactive"}, {"smiles": "C[C@H](CO)N1C[C@H](C)[C@@H](CN(C)C(=O)Nc2cccc3ccccc23)Oc2ccc(NC(=O)Cc3cn(C)c4ccccc34)cc2C1=O", "cytotoxicity call": "inactive"}, {"smiles": "COc1ccc(CN(C)C[C@H]2Oc3ccc(NC(=O)Nc4cccc5ccccc45)cc3CC(=O)N([C@H](C)CO)C[C@H]2C)cc1", "cytotoxicity call": "active"}, {"smiles": "CC(C)CC#Cc1ccc2c(c1)O[C@@H](CN(C)C(=O)Cc1cccnc1)[C@H](C)CN([C@@H](C)CO)S2(=O)=O", "cytotoxicity call": "inactive"}, {"smiles": "C[C@H](CO)N1C[C@H](C)[C@@H](CN(C)S(=O)(=O)c2ccccc2)Oc2ncc(C#Cc3ccccc3F)cc2C1=O", "cytotoxicity call": "inactive"}, {"smiles": "CN(C)/N=N/c1nc[nH]c1C(N)=O", "cytotoxicity call": "inactive"}, {"smiles": "C[C@H]1CCCCO[C@H](CN(C)C(=O)Nc2cccc3ccccc23)[C@@H](C)CN([C@@H](C)CO)C(=O)c2cc(N(C)C)ccc2O1", "cytotoxicity call": "inactive"}, {"smiles": "C[C@@H]1CN([C@@H](C)CO)S(=O)(=O)c2ccc(C#Cc3ccncc3)cc2O[C@H]1CN(C)C(=O)Nc1ccc2c(c1)OCO2", "cytotoxicity call": "active"}, {"smiles": "CCOC(=O)c1c(CN2CCN(Cc3ccccc3)CC2)n(-c2ccccc2)c2cc(Br)c(O)cc12", "cytotoxicity call": "inactive"}, {"smiles": "C[C@@H]1CCCCO[C@H](CN(C)Cc2ccc(C(=O)Nc3ccccc3N)cc2)[C@@H](C)CN([C@@H](C)CO)C(=O)c2cc(NC(=O)Nc3ccc(C(F)(F)F)cc3)ccc2O1", "cytotoxicity call": "inactive"}, {"smiles": "C[C@@H]1CCCCO[C@@H](CN(C)Cc2ccc(C(F)(F)F)cc2)[C@H](C)CN([C@H](C)CO)C(=O)c2cc(NC(=O)c3ccccc3)ccc2O1", "cytotoxicity call": "inactive"}, {"smiles": "C=c1ccc(C)cc1=C1NN=C(NC(=O)c2ccc(S(=O)(=O)N(CCOC)CCOC)cc2)O1", "cytotoxicity call": "active"}, {"smiles": "COc1ccc(S(=O)(=O)N(C)C[C@H]2Oc3ccc(N(C)C)cc3C(=O)N([C@@H](C)CO)C[C@@H]2C)cc1", "cytotoxicity call": "inactive"}, {"smiles": "COc1ccc([Si](C)(C)[C@@H]2[C@@H](CCO)O[C@]3(C(=O)N(Cc4ccccc4)c4ccc(N(C=O)c5ccccc5)cc43)[C@H]2C)cc1", "cytotoxicity call": "inactive"}, {"smiles": "COc1ccc(CN(C)C[C@H]2Oc3c(NC(=O)C4CCOCC4)cccc3C(=O)N([C@@H](C)CO)C[C@@H]2C)cc1", "cytotoxicity call": "inactive"}, {"smiles": "C[C@H]1CN([C@@H](C)CO)C(=O)c2cccc(NC(=O)Nc3ccc4c(c3)OCO4)c2O[C@@H]1CN(C)Cc1ccc(-c2ccccc2)cc1", "cytotoxicity call": "inactive"}, {"smiles": "CC(C)NC(=O)N(C)C[C@@H]1Oc2ccc(NS(=O)(=O)c3ccc(Cl)cc3)cc2CC(=O)N([C@H](C)CO)C[C@@H]1C", "cytotoxicity call": "inactive"}, {"smiles": "C[C@@H]1CCCCO[C@@H](CN(C)C(=O)C2CCCCC2)[C@@H](C)CN([C@H](C)CO)C(=O)c2cc(NS(=O)(=O)c3ccc(Cl)cc3)ccc2O1", "cytotoxicity call": "active"}, {"smiles": "COc1cccc(S(=O)(=O)N(C)C[C@@H]2OCc3cnnn3CCCC(=O)N([C@H](C)CO)C[C@@H]2C)c1", "cytotoxicity call": "inactive"}, {"smiles": "C[C@H](CO)N1C[C@H](C)[C@@H](CN(C)Cc2ccc(Cl)c(Cl)c2)OCCCC[C@H](C)Oc2ccc(NC(=O)c3ccccc3)cc2C1=O", "cytotoxicity call": "inactive"}, {"smiles": "COC(=O)C[C@](O)(CCCC(C)(C)O)C(=O)O[C@@H]1C(OC)=C[C@]23CCCN2CCc2cc4c(cc2[C@H]13)OCO4", "cytotoxicity call": "active"}, {"smiles": "Cc1nc2cc(C)c(C)cc2s1", "cytotoxicity call": "inactive"}, {"smiles": "CCN1CCN(c2ccc(Nc3cc(N(C)C(=O)Nc4c(Cl)c(OC)cc(OC)c4Cl)ncn3)cc2)CC1", "cytotoxicity call": "active"}, {"smiles": "C[C@@H]1CN([C@H](C)CO)C(=O)c2cccc(NC(=O)Nc3ccc(C(F)(F)F)cc3)c2O[C@@H]1CN(C)C(=O)Nc1ccc(C(F)(F)F)cc1", "cytotoxicity call": "active"}, {"smiles": "C[C@@H]1CCCCO[C@H](CN(C)S(=O)(=O)c2ccccc2)[C@@H](C)CN([C@@H](C)CO)C(=O)c2cc(NC(=O)C3CCCCC3)ccc2O1", "cytotoxicity call": "inactive"}, {"smiles": "C[C@H](CO)N1C[C@H](C)[C@@H](CN(C)S(=O)(=O)c2ccccc2F)Oc2cc(-c3ccncc3)ccc2S1(=O)=O", "cytotoxicity call": "inactive"}]}]}
